Screening data: PubChem, National Center for Advancing Translational Sciences (NCATS)
Sampled rows, rich in hits. Any-hit rate of the full collection: about 12%.
SARS PLpro yeast: SARS-CoV PLP inhibition in yeast; S. cerevisiae expressing SARS-CoV PLpro, growth rescue; 330,000 compounds, 0.19% hits; Potency, µM (top dose mostly 32.9 µM), actives largely listed as activators; calls by dose curve; also: nearly all actives have a fitted effect of over 55% in size
Pf growth 48h: inhibits P. falciparum growth in the first generation, 48 h. P. falciparum luciferase growth in erythrocytes, 48 h. Potency, µM (titrated, usually from 28.7 µM), usual class: inhibitors. 310,000 compounds, 5.9% hits. AID 504832
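Parasite viability was followed by luminescence of a genomically integrated firefly luciferase. Cultures held 0.1% parasitemia at 2% hematocrit (final), incubated under 5% CO2 at 37 C.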
Pf growth 96h: P. falciparum growth inhibition at 96 hour, primary screen for plastid delayed-death inhibitors; 320,000 compounds, 6.9% hits; Potency, µM (doses to about 28.7 µM), hits mostly inhibitors; P. falciparum luciferase reporter growth, 96 h
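Erythrocytes infected with luciferase-expressing P. falciparum were dispensed at 2% hematocrit and 0.05% parasitemia (final), then incubated with compounds 96 hours at 37 C in 5% CO2. Luminescence after detection reagent addition reported growth.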
AmpC inh detg: AmpC beta-lactamase inhibition with detergent present; AID 485294; AmpC hydrolysis of nitrocefin, absorbance 480 nm, 0.01% Triton; P00811; Potency, µM (highest dose often 114 µM), most hits filed as inhibitors; 370,000 compounds, 0.041% hits; also: nearly all actives have a fitted effect of over 25% in size
Target sequence (P00811 whole entry, looked up): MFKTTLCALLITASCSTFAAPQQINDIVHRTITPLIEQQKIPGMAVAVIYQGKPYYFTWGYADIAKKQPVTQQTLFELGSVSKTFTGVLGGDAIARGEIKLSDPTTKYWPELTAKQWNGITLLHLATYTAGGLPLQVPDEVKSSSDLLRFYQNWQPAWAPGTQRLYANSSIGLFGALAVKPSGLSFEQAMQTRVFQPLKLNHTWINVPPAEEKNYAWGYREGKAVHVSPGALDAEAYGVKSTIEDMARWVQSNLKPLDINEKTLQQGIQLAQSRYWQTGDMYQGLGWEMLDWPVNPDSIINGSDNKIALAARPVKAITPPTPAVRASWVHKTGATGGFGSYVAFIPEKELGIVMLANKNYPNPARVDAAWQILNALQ
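20 mM phosphate pH 7.0 + 0.01% (detergent screen) or 0.0001% Triton X-100; 5.3 nM AmpC reagent; cpd preinc 15 min RT; nitrocefin (800 uM stock) to start; A480 q20 s × 4 min; Activity was normalised to no-enzyme and no-compound control wells.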
Sm TGR block: blocks Schistosoma mansoni thioredoxin glutathione reductase; purified TGR, DTNB reduction, TNB absorbance 405 nm; 360,000 compounds, 3% hits; Potency, µM (titrated, usually from 114 µM), actives largely listed as inhibitors; AID 485364; Q962Y6; also: nearly all actives have a fitted effect of over 60% in size
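TGR 20 nM + NADPH 100 uM (dispensed conc.), cpd preinc 15 min RT; start with NADPH (500 uM addition) then DTNB (15 mM addition). Kinetic TNB absorbance, 405 nm filter. Four-parameter Hill fit across titration.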
AmpC no deterg: AmpC beta-lactamase inhibition without detergent | P00811 | AmpC nitrocefin hydrolysis, absorbance 480 nm, 0.0001% Triton | Potency, µM (doses to about 57.1 µM), usual class: inhibitors | 330,000 compounds, 0.52% hits | AID 485341; also: nearly all actives have a fitted effect of over 20% in size
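20 mM phosphate pH 7.0 + 0.01% (detergent screen) or 0.0001% Triton X-100; 5.3 nM AmpC reagent; cpd preinc 15 min RT; nitrocefin (800 uM stock) to start; A480 q20 s × 4 min; Activity was normalised to no-enzyme and no-compound control wells.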
Hits are given with their value; 0 = inactive; ? = inconclusive; - = no result given; [ ] = another dose, or the depositor's remark. Unless noted, calls follow the shape of the dose curve; as a rule, active = well fitted curve in the direction sought with a large enough effect; inconclusive = small, poorly fitted or top-dose-only effect, or another doubt; inactive = no such curve, though single readings can be large; an effect the other way counts as inactive or inconclusive.

SMILES	SARS PLpro yeast	Pf growth 48h	Pf growth 96h	AmpC inh detg	Sm TGR block	AmpC no deterg
CCc1ccc(CNC(=O)c2cnc3sc4cc(OC)ccc4n3c2=O)cc1	-	-	-	0	?	-
CN(C)c1ccc(C2N3CC4(C)CN2CC(C)(C3)C4O)cc1 (centres undefined)	0	-	4.7µM	0	0	0
CC(=O)Nc1ccc(C)cc1-c1nc2ccccc2n(CC(=O)Nc2cc(Cl)ccc2C)c1=O	-	-	-	0	0	-
Oc1ccc[n+](CCCCC[n+]2cccc(O)c2)c1	0	0	0	0	0	0
O=C(CN1C(=O)NC2(CCCCCC2)C1=O)N1CCN(c2ccccc2)CC1	0	?	?	0	0	0
Cc1cc(C)n(-c2nc3cc(Cl)ccc3nc2N2CCN(c3cccc(C)c3C)CC2)n1	-	-	-	0	0	-
Cc1nnc(C)c2c(C)n(-c3ccccc3)c(C)c12	0	?	0	0	0	0
Cc1[nH]c2ccccc2c1CCC(N)=O	0	0	0	0	0	0
O=C1C=C(c2cccc(CO)c2)C[C@@H](c2ccc(F)cc2)C1	0	2.33µM	2.08µM	0	0	0
O=C(Oc1ccccc1)c1cccc2cccc(C(=O)Oc3ccccc3)c12	0	?	10µM	0	0	0
Cc1nn2c(COc3ccc(NC(=O)c4ccccc4Cl)cc3)nnc2c2ccccc12	0	11.7µM	4.15µM	0	0	0
O=C(Nc1cccnc1Cl)C1CCCN(c2ncnc3c2nc2n3CCCCC2)C1 (centres undefined)	0	0	12µM	0	0	0
CC[C@@H](C)C(NC(=O)OC(C)(C)C)c1cn([C@@H](Cc2cc3ccccc3[nH]2)C(=O)N2CCN(C(=O)OC(C)(C)C)CC2)nn1 (some centres undefined)	0	?	3.7µM	0	0	0
COc1ccc2c(c1)[C@H]1[C@H](CO2)[C@H](c2ccccc2)[C@]2(C)C(=O)Nc3cc(Cl)ccc3C(=O)N12	0	5.2µM	1.9µM	0	0	0
COc1ccc(Nc2nc(CC(C)=O)ns2)cc1	0	0	2.6µM	?	0	0
O=C(NNC(=S)Nc1cccc(C(F)(F)F)c1)c1cccc(Cl)c1	0	0	0	0	0	0
CC(=O)NC(c1cc(F)c2cccnc2c1O)C1CC1 (centres undefined)	0	?	?	0	0	0
COc1cc(C(=O)OCc2cc(=O)n3nc(C4CCCCC4)sc3n2)cc(OC)c1OC	-	-	-	0	0	-
Cc1ccc(CN(C(=O)c2ccccc2[N+](=O)[O-])C2CCS(=O)(=O)C2)o1 (centres undefined)	0	0	0	0	32µM	0
CCC(=O)Nc1cc(ON=C(C)C)cc([N+](=O)[O-])c1	0	0	0	?	0	0
Cc1ccc(-n2c(SCC(N)=O)nc3c(oc4ccccc43)c2=O)cc1C	-	-	-	0	0	-
COc1cc(NC(=O)CCc2nc3cccnc3n2Cc2cccs2)cc(OC)c1OC	-	-	-	0	0	-
CCOC(=O)C1CCN(C(c2ccccc2OC)c2c(O)cc(C)n(CCOC)c2=O)CC1 (centres undefined)	-	-	-	0	7.1µM	-
COc1ccc(-n2nc(C(=O)NCC(=O)NC(C)C)c3ccccc3c2=O)cc1Cl	0	0	0	0	0	0
Cc1ccc(CNC(=O)CCCCCn2c(=O)c3sccc3n(CC(=O)N3CCCCC3C)c2=O)cc1 (centres undefined)	-	-	-	0	0	-
SMILES	SARS PLpro yeast	Pf growth 48h	Pf growth 96h	AmpC inh detg	Sm TGR block	AmpC no deterg
COc1cccc(/C=C2\SC(=O)N(CCC(=O)N3CCCCC3CCO)C2=O)c1 (centres undefined)	0	?	10µM	0	0	0
CCOCCCNCc1cc(Br)ccc1OCc1ccccc1	0	10.4µM	?	0	0	0
FC(F)(F)c1cccc(NC(=S)Nc2cccc(NC(=S)Nc3cccc(C(F)(F)F)c3)n2)c1	0	12µM	?	0	0	7.9µM
Cc1nn2c(COc3ccc(NC(=O)C(C)C)cc3)nnc2c2ccccc12	0	?	0	?	0	0
CCC(C(=O)O)N1C(=O)C2CCCCC2C1=O (centres undefined)	0	0	0	0	0	0
COc1ccccc1-c1c(C)c(C)nc(N)c1C#N	0	0	-	0	0	0
COc1ccc(-c2noc3c2-c2nc(-c4ccccc4F)sc2CC3)cc1	0	0	0	?	0	0
CCN(CC)CC(O)COc1ccc2c(c1)OCO2 (centres undefined)	0	-	0	0	0	0
Cc1cccc(-c2nnc(SCC#N)n2-c2ccccc2)c1	0	0	0	0	0	0
COc1cccc([C@@H]2CC=C(C(=O)O)[C@H](c3cccc(Cl)c3)N2S(=O)(=O)c2ccc(C)cc2)c1	0	?	12µM	?	0	0
O=C(Nc1ccc(S(=O)(=O)N2CCOCC2)cc1)c1ccc(CN2CCc3ccccc3C2)cc1	0	12µM	0	0	0	0
COC(=O)CN1C(=O)S/C(=C/c2ccc(N3CCCCC3)o2)C1=O	0	0	0	0	7.1µM	0
CC(C)(C)n1nnnc1C(c1cc2cc3c(cc2[nH]c1=O)OCO3)N1CCN(c2ccccc2)CC1 (centres undefined)	0	1.7µM	0	0	0	0
Cc1ccc(S(=O)(=O)N2CCCCC2)cc1C(=O)OC(C)C(=O)NC1CCCCC1C (centres undefined)	0	?	13µM	?	0	0
COc1ccc(N2CCN(C(=O)NCc3ccc(OC)c(OC)c3)CC2)cc1	0	0	0	?	0	0
CCCc1nc2oc3c(Cl)ncnc3c2c2c1CCCC2	0	0	0	0	0	0
CC(C)=CCN1CCN(Cc2cccn2-c2nccs2)CC1CCO (centres undefined)	0	0	10.4µM	0	0	0
C#CCOCCOCCOCCNc1nc(N2CCN(C(=O)[C@H](CCCCN)n3cc([C@@H](N)C(C)CC)nn3)CC2)nc(N2CCN(C(=O)[C@H](Cc3ccc(O)cc3)n3cc([C@@H](N)CC(C)C)nn3)CC2)n1 (some centres undefined)	0	0	0	0	0	0
CCCn1nc([N+](=O)[O-])c(C(C#N)c2nc3ccccc3o2)c(Cl)c1=O (centres undefined)	0	0	0	0	2.2µM	0
NC(=S)c1cn(C2OC(CO)C(O)C2O)c2ncnc(N)c12 (centres undefined)	0	1.31µM	4.15µM	0	0	0
O=C(Nc1ncc(Cc2cccc(Cl)c2)s1)c1ccc([N+](=O)[O-])cc1	0	?	13.1µM	0	0	0
CCCCNC(=S)N/N=C/c1cc(C)ccc1C	?	?	?	0	0	0
Cn1cc(C(=O)NCc2ccccc2)c(=O)c2cc(S(=O)(=O)N3CCCCCC3)ccc21	-	-	-	0	0	-
CCC(C)(C)n1nnnc1C(c1cc2cc(C)ccc2[nH]c1=O)N1CCCC1 (centres undefined)	0	0	15µM	0	20µM	0
COc1cccc(CNC(=O)CN2C(=O)COc3ccc(S(=O)(=O)N4CCC(C)CC4)cc32)c1	0	0	0	0	0	0
Cc1ccc(N2C(=O)CC(N(CCc3ccccc3)C(=S)Nc3ccc(N(C)C)cc3)C2=O)cc1 (centres undefined)	0	12µM	?	0	0	0
COc1cc2c(cc1OC)C(c1cccs1)N(C(=O)C(C)C)CC2 (centres undefined)	0	?	0	0	0	0
CC(C)(C)NC(=O)NC(=O)COC(=O)Cn1cnc2ccccc2c1=O	0	12µM	0	?	0	0
CCc1ccc(NC(=O)c2cnn(-c3c(C)cccc3C)c2C2CCNCC2)cc1	-	-	-	0	0	-
CCO[C@@H]1OC(C(=O)N2CCN(Cc3ccc4c(c3)OCO4)CC2)=C[C@H](c2ccc3c(c2)OCO3)[C@H]1CCCO	0	?	3.3µM	0	0	0
